Measurements: ChEMBL document CHEMBL1157539, “Thousands of chemical starting points for antimalarial lead identification” (Nature, 2010)

Columns and labels:
Assay type in all cases: functional
Plasmodium falciparum [1] = test: GSK_TCMDC: Inhibition of Plasmodium falciparum 3D7 in whole red blood cells, using parasite LDH activity as an index of growth. Test compounds present at 2uM
Plasmodium falciparum [2] = test: GSK_TCMDC: Inhibition of Plasmodium falciparum Dd2 in whole red blood cells, using parasite LDH activity as an index of growth. Test compounds present at 2uM
HepG2 = test: GSK_TCMDC: Percent inhibition of human HepG2 cell line. Test compounds present at 10uM.

SMILES | Inhibition (Plasmodium falciparum [1]) [%] | Inhibition (Plasmodium falciparum [2]) [%] | Inhibition (HepG2) [%]
O=C(/C=C/c1ccc2ccccc2c1)NCCCCCN1CCC(c2c[nH]c3ccccc23)CC1 | 90 | 4 | 18
COc1ccc2nc(/N=C3\NC(c4ccccn4)(c4ccccn4)C(=O)N3C)[nH]c2c1 | 99 | 98 | 65
N#Cc1ccc(N/C(=N\c2ccc(-c3ccccc3)cc2)NCc2cccnc2)c(O)c1 | 100 | 46 | 2
Cc1cccc2nc(-c3cccc(-c4ccc(CNCCCN5CCCC5=O)cc4)c3)[nH]c12.O=C(O)C(F)(F)F | 100 | 38 | 5
O=C(NCc1ccc(Cl)c(Cl)c1)c1ccc(C2CCN(Cc3ccc4[nH]cnc4c3)CC2)cc1 | 100 | 31 | 1
COc1ccccc1-c1sccc1C(=O)NC1(c2cc(Cl)cc(Cl)c2)CCCC1 | 88 | 95 | 0
O=C(O)C(F)(F)F.OCCN1CCN(Cc2cccc(-c3ccc(-c4nc5cc(C(F)(F)F)ccc5[nH]4)cc3)c2)CC1 | 100 | 85 | 19
O=C(NCCc1ccc(O)cc1)n1c2ccccc2c2ccccc21 | 83 | 76 | 3
Cc1cc(NC(=O)NCCN2CCC(NS(=O)(=O)c3cccc(Br)c3)C2)c2ccccc2n1.O=C(O)C(F)(F)F (stereo not given) | 99 | 58 | 0
Fc1ccc2[nH]c(-c3ccc(-c4cccc(CN5CCC(CCN6CCCCC6)CC5)c4)cc3)nc2c1.O=C(O)C(F)(F)F | 100 | 100 | 96
CCC1CN2CCc3c([nH]c4ccccc34)C2CC1CC1NCCc2cc(OC)c(OC)cc21.Cl (stereo not given) | 100 | 83 | 26
Cc1cccc2nc(-c3ccc(-c4ccc(CNCc5cccc(N)c5)cc4)cc3)[nH]c12.O=C(O)C(F)(F)F | 100 | 84 | 12
COc1ccc(NC(=O)CCNc2ccnc(NCCc3ccc(F)cc3)n2)cc1.O=C(O)C(F)(F)F | 94 | 5 | 4
COc1ccc2nccc(N(C)CC3(O)CCC(NCc4cc5c(cn4)OCCO5)CC3)c2n1.Cl (stereo not given) | 99 | 14 | 1
O=C1c2ccc([N+](=O)[O-])cc2C(=O)N1c1ccc2[nH]ncc2c1 | 87 | 0 | 11
